# Data from the supplement of paper PMC9262897, “Low-cost anti-mycobacterial drug discovery using engineered E. coli” (Nature Communications, 2022).
# ± gives the standard deviation of the averaged measurements.
# What was measured:
# Assay in all cases: growth (OD600 after 10 h); higher = more growth (less inhibition)
# [1] = test system: E. coli TESEC Alr+ wild-type control; details: compound 0.1 mM; raw OD600 reference: median of DMSO wells 0.241, cell-free background 0.041
# Experimental: (§1)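 TESEC Mtb Alr E. coli, or the Alr+ wild-type control, in 384-well plates with Prestwick library compounds at 0.1 mM and 1% DMSO, across arabinose induction levels of 1E3 to 1E7 nM. Growth is read as OD600 after 10 h at 37 °C in triplicate biological replicates.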
# E. coli TESEC Mtb Alr [2] = details: compound 0.1 mM
# Experimental: as §1
# E. coli TESEC Mtb Asd = details: compound 0.1 mM
# Experimental: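 TESEC E. coli strains in which the native enzyme is deleted and replaced by arabinose-inducible Mtb Asd, DapB, CysH or TrpD, each grown in its selective medium. Strains were screened against the Prestwick library at 0.1 mM and 1% DMSO in 384-well format at low and high arabinose induction. Growth is read as OD600 after 10 h in triplicate.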
# [3] = test system: E. coli TESEC Alr+ wild-type control; details: compound 0.1 mM; raw OD600 reference: median of DMSO wells 0.49, cell-free background 0.052
# Experimental: (§2)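 TESEC Mtb Alr E. coli (ΔaraC ΔtolC ΔentC Δalr ΔdadX, arabinose-inducible Mtb Alr) or the Alr+ wild-type control strain, grown in defined M9-fructose medium without D-alanine in 96-well plates with Prestwick library compounds at 0.1 mM and 1% DMSO. Low Alr induction is 0.1 µM arabinose and high induction is 10 mM arabinose.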
# E. coli TESEC Mtb Alr [4] = details: compound 0.1 mM; remark: listed apart in the source
# Experimental: as §2
# [5] = arabinose 1000 nM, raw OD600 reference: median of DMSO wells 0.294, cell-free background 0.041
# [6] = arabinose 10000 nM, raw OD600 reference: median of DMSO wells 0.264, cell-free background 0.041
# [7] = arabinose 100000 nM, raw OD600 reference: median of DMSO wells 0.201, cell-free background 0.041
# [8] = arabinose 1000000 nM, raw OD600 reference: median of DMSO wells 0.193, cell-free background 0.041
# [9] = arabinose 10000000 nM, raw OD600 reference: median of DMSO wells 0.146, cell-free background 0.041
# [10] = arabinose induction (level): High, raw OD600 reference: median of DMSO wells 0.331, cell-free background 0.041
# [11] = arabinose induction (level): Low, raw OD600 reference: median of DMSO wells 0.417, cell-free background 0.041
# [12] = arabinose 100 nM, raw OD600 reference: median of DMSO wells 0.413, cell-free background 0.052
# [13] = arabinose 10000000 nM, raw OD600 reference: median of DMSO wells […], cell-free background 0.052
SMILES,growth [1],growth (E. coli TESEC Mtb Alr [2]; [5]),growth (E. coli TESEC Mtb Alr [2]; [6]),growth (E. coli TESEC Mtb Alr [2]; [7]),growth (E. coli TESEC Mtb Alr [2]; [8]),growth (E. coli TESEC Mtb Alr [2]; [9]),growth (E. coli TESEC Mtb Asd; [10]),growth (E. coli TESEC Mtb Asd; [11]),growth [3],growth (E. coli TESEC Mtb Alr [4]; [12]),growth (E. coli TESEC Mtb Alr [4]; [13])
C1N2CN3CN1CN(C2)C3 [Methenamine],0.245 ± 0.011,0.287 ± 0.0055,0.275 ± 0.0029,0.198 ± 0.025,0.226 ± 0.0064,0.14 ± 0.0044,0.345 ± 0.048,0.33 ± 0.051,0.59 ± 0.14,0.41 ± 0.01,0.376 ± 0.0071
Nc1ccn([C@@H]2CS[C@H](CO)O2)c(=O)n1 [Lamivudine],0.239 ± 0.0031,0.292 ± 0.011,0.262 ± 0.0097,0.211 ± 0.037,0.209 ± 0.0042,0.144 ± 0.0079,0.353 ± 0.0047,0.425 ± 0.021,0.563 ± 0.13,0.407 ± 0.0069,0.357 ± 0.0056
O=S(=O)(O)CCS [Mesna],0.2377 ± 0.0019,0.282 ± 0.0091,0.28 ± 0.0078,0.193 ± 0.012,0.206 ± 0.016,0.13 ± 0.0052,0.341 ± 0.079,0.371 ± 0.058,0.513 ± 0.074,0.4246 ± 0.0021,0.337 ± 0.0046
CCOC(=O)C(C)(C)Oc1ccc(Cl)cc1 [Clofibrate],0.237 ± 0.0033,0.287 ± 0.0062,0.268 ± 0.0049,0.19 ± 0.013,0.194 ± 0.0078,0.137 ± 0.0052,0.279 ± 0.041,0.415 ± 0.043,0.609 ± 0.065,0.4111 ± 0.0031,0.325 ± 0.0033
